From PubChem BioAssay
Sm TGR inh: blocks Schistosoma mansoni thioredoxin glutathione reductase; purified TGR, DTNB reduction, TNB absorbance 405 nm; Potency, µM (top dose mostly 114 µM), without a hit: top-dose activity change, negative = inhibition, usual class: inhibitors; actives 3% (n = 360,000); further: nearly all actives have a fitted effect of over 60% in size
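Kinetic colorimetric format: TGR-catalysed, NADPH-driven DTNB reduction monitored via TNB absorbance. Enzyme dispensed at 20 nM; compound exposure 15 min at room temperature before reaction start.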
AmpC detergent: blocks E. coli AmpC beta-lactamase in detergent assay; P00811; AmpC hydrolysis of nitrocefin, absorbance 480 nm, 0.01% Triton; Potency, µM (highest dose often 114 µM), inactives show at the highest dose activity change, negative = inhibition, hits mostly inhibitors; actives 0.041% (n = 370,000); AID 485294;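 further: 0% = no-compound wells and -100% = no-enzyme wells; nearly all actives have a fitted effect of over 25% in size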
Target sequence (P00811 whole entry, looked up): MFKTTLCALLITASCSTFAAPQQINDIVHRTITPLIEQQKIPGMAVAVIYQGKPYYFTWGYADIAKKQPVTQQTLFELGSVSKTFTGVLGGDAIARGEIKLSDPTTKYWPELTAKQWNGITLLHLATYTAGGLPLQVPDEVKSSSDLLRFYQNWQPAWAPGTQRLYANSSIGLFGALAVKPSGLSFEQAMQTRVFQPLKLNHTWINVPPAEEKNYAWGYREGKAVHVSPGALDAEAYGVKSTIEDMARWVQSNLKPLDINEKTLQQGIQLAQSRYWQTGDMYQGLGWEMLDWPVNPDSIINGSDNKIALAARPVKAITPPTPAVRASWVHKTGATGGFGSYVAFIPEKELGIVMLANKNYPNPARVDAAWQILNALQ
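AmpC (5.3 nM in the dispensed reagent) in 20 mM phosphate pH 7.0 with 0.01% (detergent screen) or 0.0001% Triton X-100 was preincubated with compounds for 15 min at room temperature. Nitrocefin was then added from an 800 uM solution, and hydrolysis was followed at 480 nm.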
RE007 growth inh: less growth of the S. pombe RE007 Vpr strain; S. pombe RE007 Vpr strain, BacTiter-Glo ATP luminescence, 24 h; Potency, µM (titrated, usually from 92.2 µM), without a hit: top-dose activity change, negative = less growth, usual class: inhibitors; actives 0.21% (n = 360,000); active means well fitted falling curve with a large enough effect; inconclusive means small, poorly fitted or top-dose-only effect; inactive means no such curve, though single readings can be large or run the other way; further: nearly all actives have a fitted effect of over 50% in size
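Fission yeast strain RE007, carrying one chromosomally integrated HIV-1 vpr copy, was seeded at OD 0.01 in PMG+AL medium with 23 nL pinned compound. After 24 h at 30 °C and 99% humidity, viability was read by BacTiter-Glo luminescence.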
Giardia FBPA inh: blocks Giardia fructose-bisphosphate aldolase activity | AID 2451 | Potency, µM (highest dose often 59.6 µM), inactives show top-dose activity, negative = inhibition, actives largely listed as inhibitors | A8B2U2 | purified Giardia FBPA | actives 0.71% (n = 290,000); further: nearly all actives have a fitted effect of over 55% in size
Target sequence (A8B2U2 whole entry, looked up): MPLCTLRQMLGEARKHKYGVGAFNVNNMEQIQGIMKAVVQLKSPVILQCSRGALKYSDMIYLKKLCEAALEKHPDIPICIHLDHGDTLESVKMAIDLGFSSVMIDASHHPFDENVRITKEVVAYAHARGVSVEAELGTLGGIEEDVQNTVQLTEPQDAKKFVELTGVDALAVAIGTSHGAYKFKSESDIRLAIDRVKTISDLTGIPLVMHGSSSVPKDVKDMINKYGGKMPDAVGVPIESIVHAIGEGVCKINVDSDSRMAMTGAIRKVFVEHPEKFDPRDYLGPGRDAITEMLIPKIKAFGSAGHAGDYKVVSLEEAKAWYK
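40 nM FBPA preincubated 10 min at RT with compound (up to 57.5 uM final), then substrate plus GAPDH/TPI/NAD/arsenate coupling and diaphorase/resazurin added. Fluorescence read after 20 min at RT, 525/598 nm.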
AmpC no deterg: inhibitors of E. coli AmpC beta-lactamase without detergent. AmpC nitrocefin hydrolysis, absorbance 480 nm, 0.0001% Triton. P00811. actives 0.52% (n = 330,000). AID 485341. Potency, µM (highest dose often 57.1 µM), inactives show at the top dose activity change, negative = inhibition, most hits filed as inhibitors;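 further: plate controls were no compound for no effect and no enzyme for full effect; nearly all actives have a fitted effect of over 20% in size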
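AmpC (5.3 nM in the dispensed reagent) in 20 mM phosphate pH 7.0 with 0.01% (detergent screen) or 0.0001% Triton X-100 was preincubated with compounds for 15 min at room temperature. Nitrocefin was then added from an 800 uM solution, and hydrolysis was followed at 480 nm.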
Numbers without * were called inactive; ? = inconclusive; . = no result given; [ ] = another dose, or the depositor's remark. Most compounds without a hit are left out; they make up all but 3.4% or so of the library. Unless noted, the call rests on the fitted dose curve; in most records, active means well fitted curve in the direction sought with a large enough effect; inconclusive means small, poorly fitted or top-dose-only effect, or another doubt; inactive means no such curve, though single readings can be large; an effect the other way counts as inactive or inconclusive. Unless noted, on the % scale 0 is the no-effect control and ±100 the full control effect; potency means the concentration at half of the fitted maximal effect.

SMILES	Sm TGR inh	AmpC detergent	RE007 growth inh	Giardia FBPA inh	AmpC no deterg
CCN1c2ccccc2-c2nc(SCC(=O)Nc3cc(OC)cc(OC)c3)ncc2S1(=O)=O	0.5%	3.3%	.	.	.
S=C(Nc1ccccc1Cl)Nc1ccc(Cl)cc1Cl	25.1µM*	0.7%	-3.2%	-6.8%	-12.1%
Cc1ccc(S(=O)(=O)CC(=O)c2ccccc2)cc1	17.1%	-3.4%	13.8%	4.0%	-38.4%
Cc1ccc2c(c1)P(=O)(O)c1cc(C)ccc1O2	.	.	-3.5%	.	.
Cc1nn(-c2ccccn2)c2c1-c1nc(N)ncc1CC2	0.3%	-13.1%	4.2%	15.8µM*	-19.6%
NS(=O)(=O)c1ccc(CNC(=O)/C=C/c2cccc(Cl)c2)cc1	2.9%	-6.3%	6.5%	1.9%	-15.3%
CCCCOC(=O)c1[nH]c2c(c1C)C(=O)CC(c1cc(OC)c(OC)c(OC)c1)C2 (centres undefined)	3.2%	?	10.1%	1.4%	31.6µM*
CC(=O)c1cccc(S(=O)(=O)N2CCn3cccc3C2C)c1 (centres undefined)	31.6µM*	?	0.9%	.	-6.6%
O=C(O)c1ccnc(C(=O)O)c1	17.6%	-14.1%	8.1%	1.77µM*	-0.2%
Cc1ccc2oc(C(=O)N(C)Cc3ccon3)c(C)c2c1	1.8%	1.0%	-11.9%	.	-10.5%
Cc1cccc(N(CC(=O)NCCSCc2ccco2)S(=O)(=O)c2ccccc2)c1	31.6µM*	6.5%	2.3%	0.1%	-1.2%
COc1cc(CCCN2CCNC[C@@H]2C(C)O)cc(OC)c1OC (some centres undefined)	-0.5%	?	-13.3%	.	-4.3%
O=C(/C=C/c1ccco1)Nc1ccc2nc3n(c(=O)c2c1)CCCC3	31.6µM*	4.1%	1.7%	1.6%	21.1%
Cc1ccc(/C=C/C(=O)O)cc1S(=O)(=O)Nc1ccc2c(c1)OCO2	-18.9%	-12.3%	-14.2%	-4.9%	7.5%
Cc1cc(C)c(NC(=O)/C(=C/c2ccco2)c2ccccc2)c(C)c1	25.1µM*	-7.8%	-3.3%	-1.1%	-21.7%
C/C(=N\NS(=O)(=O)c1ccc(Cl)c([N+](=O)[O-])c1)c1cc2ccccc2o1	50.1µM*	?	-23.5%	-10.9%	-20.2%
Cc1ccc(C)c(N(CC(=O)NCCSCc2ccco2)S(C)(=O)=O)c1	20µM*	?	5.3%	-11.7%	69.7%
Cc1ccc(S(=O)(=O)NCCNC(=O)c2ccccc2)cc1	1.9%	?	9.3%	0.3%	-14.4%
Cc1ccc(C(=O)OC2OC(=O)C(Cl)=C2N2CCOCC2)cc1 (centres undefined)	4.9%	11.2µM*	9.6%	4.1%	-49.2%
O=C1/C(=C/c2ccco2)Oc2c1ccc(O)c2CN1CCCCC1	?	?	-9.5%	?	-35.3%
COc1cc(CN(C(=O)COc2ccc(Cl)cc2)c2ccccn2)cc(OC)c1OC	1.4%	-8.3%	.	.	.
COCCn1c(SCC(=O)c2ccc3c(c2)OCCO3)nnc1C(C)C	?	0.1%	-18.7%	-23.9%	20.2%
Cc1ccc(C(=O)NC2CCS(=O)(=O)C2)cc1S(=O)(=O)N1CCCC1 (centres undefined)	4.7%	7.0%	3.7%	.	-14.1%
CC(=O)Nc1ccc(C(=O)OCC(=O)N2CCCC2)cc1	-0.5%	?	19.5%	5.4%	-1.4%
CC(=O)OCCNc1cc(Sc2nc3ccccc3[nH]2)c2nonc2c1[N+](=O)[O-]	0.316µM*	-6.9%	-27.0%	?	-12.4%
SMILES	Sm TGR inh	AmpC detergent	RE007 growth inh	Giardia FBPA inh	AmpC no deterg
N#C/C(=C\c1ccc(O)c(O)c1)C(N)=S	.	.	.	14.1µM*	.
O=C(NCCCNC(=O)c1ccco1)c1cccc(F)c1	4.8%	9.1%	-3.0%	-9.4%	-16.3%
NC(=O)c1ccc(NC(=O)COC(=O)CCC(=O)c2ccc(Cl)cc2)cc1	50.1µM*	3.0%	1.1%	0.9%	-33.7%
COc1ccc(CN2CCNCC2)cc1	50.1µM*	0.1%	-4.0%	-1.6%	70.3%
COc1cccc(N(CC(=O)NCCSCc2ccco2)S(=O)(=O)c2ccccc2)c1	?	3.7%	11.0%	.	-7.5%
COc1cc(OC)c2c(c1C(CCN1CCN(c3ccccc3)CC1)c1ccc(N(C)C)cc1)OC(=O)CC2c1ccc(N(C)C)cc1 (centres undefined)	.	.	.	3.9%	.
COc1ccccc1CN1CCNC(=O)C1CC(=O)O (centres undefined)	79.4µM*	-6.9%	10.6%	-8.2%	10.5%
Cc1cc(Cl)ccc1NS(=O)(=O)c1cc2[nH]c(=O)c(=O)[nH]c2cc1C	-2.2%	17.3%	.	.	.
Cn1c(O)c(/C=C2\C=c3ccccc3=NC2=O)c(=O)n(C)c1=O	35.5µM*	-8.1%	2.5%	-8.0%	-21.6%
CSc1nc(NCCN(C)C)c2sc3nc(-c4ccco4)c4c(c3c2n1)CCC4	.	.	-12.5%	.	.
CCCc1nc2oc3c(NCC4CCCO4)ncnc3c2c2c1COC(C)(C)C2 (centres undefined)	9.7%	-1.3%	-25.3%	0.4%	-3.6%
O=C(Nc1cccc(-c2nc3ccccc3[nH]2)c1)c1cccc(NC(=O)c2ccco2)c1	-15.9%	?	-10.0%	4.0%	3.16µM*
O=C(Nc1ccc2oc(=O)ccc2c1)c1ccc(-c2cccc([N+](=O)[O-])c2)o1	50.1µM*	2.1%	-1.3%	18.4%	-35.5%
CC(C)(C)C(=O)Nc1nnc(SCc2cccc(F)c2)s1	-2.1%	2.3%	2.5%	-5.8%	-23.7%
CCOP(=O)(OCC)C(NC(=O)c1cc([N+](=O)[O-])cc([N+](=O)[O-])c1)C(F)(F)F (centres undefined)	12.6µM*	1.5%	2.2%	-7.0%	-5.7%
O=S(=O)(N/N=C\C=C\c1ccccc1)c1ccccc1	.	.	4.9%	.	.
COc1ccc(/C=N/NC(=S)Nc2ccccc2)cc1COc1ccccc1F	-0.5%	-4.4%	.	-1.8%	14.1µM*
COc1ccc(N(C(=O)/C=C\C(=O)Nc2ccc(Cl)cc2)C(C(=O)NCc2ccco2)c2ccc(C)cc2)cc1 (centres undefined)	7.94µM*	-4.8%	.	.	.
O=C1C2C(c3ccccc3)CC=CC2C(c2cccc(Br)c2)N1Cc1ccccc1 (centres undefined)	.	.	.	-5.1%	.
CC(C)(C)c1ccc(C(=O)N2CCC(c3noc(-c4ccc(S(=O)(=O)N5CCCC5)cc4)n3)CC2)cc1	8.0%	16.0%	.	.	.
COC(=O)[C@]12CCCCC=C1N(Cc1ccco1)C(=O)[C@H](CC(=O)NCCc1ccccc1OC)C2	.	.	-1.0%	.	.
O=C(CCOc1ccccc1)N(Cc1cccnc1)c1nc2c(F)cccc2s1	2.24µM*	-2.4%	.	.	.
CC(=O)OCCCNc1cc(Sc2nc3ccccc3s2)c2nonc2c1[N+](=O)[O-]	0.1µM*	-12.7%	-3.9%	?	-19.5%
N[C@@H](Cc1c[nH]c2ccccc12)C(=O)O	14.1µM*	5.1%	.	3.4%	-19.9%
Cc1ccc(CNC(=O)c2cnn(-c3ccc(F)cc3F)c2C2CCN(C(=O)OC(C)(C)C)CC2)cc1	0.1%	-13.4%	.	.	.
